Test [1] has as its system Human papillomavirus type 1a protein E7 (residues 44-93). Nature of the test: small molecules binding HPV E7 44-93 – biochemical, small-molecule microarray, residues 44-93, 635 nm fluorescence, primary screen (AID 1108).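 Also: E7 fragment applied at 1 µg/mL in TBST for 1 h at 4 C; score combines spot fluorescence with its signal to noise ratio.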 Conditions: fluorescence 635 nm, higher = more signal.
A short description of test [2]: hepatitis C replication reporter changes, two-sided – Huh7 cells, luciferase reporter, HCV replication inhibitor project, primary screen (AID 1109).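 Also: huh7 hepatoma cells harbouring a luciferase neomycin HCV replicon reporter; luciferase luminescence as measure of HCV replicon replication; test concentration not given here.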 Particulars: Huh7 HCV replicon luciferase reporter, 48 h; higher = more signal.
Test [3] concerns the target Left-right determination factor 2 (Homo sapiens) (UniProt O00292). Nature of the test: small molecules binding LEFTY2 protein – biochemical, small-molecule microarray, 635 nm fluorescence scan, primary screen (AID 1110). Conditions: higher = more signal.
Test [4] addresses Calmodulin-1 (Homo sapiens) (UniProt P0DP23). The test can be described thus: small molecules binding calmodulin-1 with EGTA – biochemical, small-molecule microarray, Cy5-labelled CALM1, profiling panel (AID 1111).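 Also: labelled calmodulin applied in Tris saline Tween buffer holding calcium plus EGTA and DTT.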 Particulars: Cy5-CALM1 binding fluorescence, higher = more signal.
Test [5] has the same target. The test can be described thus: small molecules binding Ca-loaded calmodulin-1 – biochemical, small-molecule microarray, Cy5-labelled CALM1, plus calcium, artefact control for SMM control-protein annotation, profiling panel (AID 1112).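 Also: score merges spot fluorescence with signal to noise from triplicate slides.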 Conditions: Cy5-CALM1 binding fluorescence, higher = more signal.
Test [6] in a line: probe aWnt5a binding to arrayed compounds – biochemical, biotinylated probe, 635/667 nm fluorescence, primary screen (AID 1113).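 Also: score merges 667 nm fluorescence intensity with signal-to-noise per printed feature.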 Conditions: small-molecule microarray, higher = more signal.
Test [7] can be described thus: probe aShh binding to arrayed compounds – biochemical, biotinylated probe, 635/667 nm fluorescence, primary screen (AID 1114).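 Also: probe is biotin-labelled aShh protein from a stem cell growth factor screen; measures binding of labelled protein to compounds printed on the slide; score merges feature fluorescence at 667 nm with signal-to-noise.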 Particulars: small-molecule microarray, higher = more signal.
Test [8] can be described thus: probe aNog binding to arrayed compounds – biochemical, biotinylated probe, 635/667 nm fluorescence, primary screen (AID 1115).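 Also: probe is biotinylated aNog protein used at 0.15 µg/mL for 1 h at 4 C; z-score combines 667 nm fluorescence of each spot with its signal to noise.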 Conditions: small-molecule microarray, higher = more signal.
For test [9], the target named is Torsin-1A-interacting protein 1 (Homo sapiens) (UniProt Q5JTV8). The test can be described thus: compound microarray binding of lysate hLAP1 – cell lysate, small-molecule microarray, COS7 lysate, 635/667 nm fluorescence, primary screen (AID 1116). Particulars: 635 nm fluorescence, higher = more signal.
Test [10] has as its target Alpha-bungarotoxin (Bungarus multicinctus) (UniProt P60615). The test can be described thus: compounds binding labelled alpha-BTX control protein – biochemical, small-molecule microarray, Alexa647 label, 635/667 nm fluorescence, artefact control for SMM control protein annotation, profiling panel (AID 1117). Particulars: alpha-BTX-A647 binding fluorescence, higher = more signal.

A further test deals with Albumin (Bos taurus) (UniProt P02769). Nature of the test: compounds binding labelled BSA control protein – biochemical, small-molecule microarray, Alexa647 label, 635/667 nm fluorescence, artefact control for SMM control protein annotation, profiling panel (AID 1118).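 Also: score merges 667 nm emission intensity and signal-to-noise per printed compound spot.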 Particulars: BSA-A647 binding, fluorescence 635 nm, higher = more signal.
Test [11] is described as follows: probe aXIP binding to arrayed compounds – biochemical, NeuroSMM set, 635/667 nm fluorescence, primary screen (AID 1119).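 Also: probe is the protein aXip251-270 applied at 1 µg/mL to compound-printed slides; binding of probe to printed compounds measured as 667 nm fluorescence plus signal to noise.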 Particulars: small-molecule microarray, higher = more signal, called active from +8 up or from −8 down.
Test [12] can be described thus: probe aNOTCH3 binding on compound microarray – biochemical, small-molecule microarray, 635/667 nm fluorescence, primary screen (AID 1120).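 Also: probe is a biotin-tagged antibody raised against NOTCH3 rather than NOTCH3 protein; score merges spot fluorescence near 667 nm with spot signal to noise.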 Particulars: higher = more signal.
Test [13] is described as follows: probe aNOTCH2 binding on compound microarray – biochemical, small-molecule microarray, 635/667 nm fluorescence, primary screen (AID 1121).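 Also: score merges feature fluorescence read at 667 nm with its signal to noise.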 Conditions: higher = more signal.
The target of test [14] is Carbonic anhydrase 2 (Homo sapiens) (UniProt P00918). The test can be described thus: compounds binding carbonic anhydrase 2 – biochemical, small-molecule microarray, Alexa647-labelled CAII, profiling panel (AID 1122). Conditions: CAII-A647 binding fluorescence, higher = more signal.
The nature of test [15]: COS7 lysate on small-molecule microarray, probe aHis, 635 nm (AID 1123).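 Also: z-score combines 667nm fluorescence intensity with signal-to-noise per printed compound spot.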 Particulars: COS7 cell lysate, fluorescence, higher = more signal.
Test [16] is described as follows: probe aLAP1 signal on lysate-treated microarray – cell lysate, small-molecule microarray, COS7 lysate, primary screen (AID 1124).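 Also: lysate comes from COS7 cells expressing LAP1 and is applied at 0.3 µg/mL; score merges spot fluorescence near 667 nm with signal-to-noise over triplicate slides.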 Particulars: probe aLAP1, fluorescence, higher = more signal.
The next test concerns Sam68 (KHDRBS1). The test can be described thus: compounds binding KHDRBS1 protein – biochemical, small-molecule microarray, 635 nm fluorescence, primary screen (AID 1125).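 Also: score merges 667 nm channel intensity with signal to noise over triplicate slides.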 Conditions: higher = more signal.
In test [17] the test system is Chordin-like protein 2 (CHRDL2). The test can be described thus: compounds binding chordin-like 2 – biochemical, small-molecule microarray, 635 nm fluorescence, primary screen (AID 1126).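 Also: printed compound slides probed with Chrdl2 protein at 4 µg/mL for 1 h at 4 C; score merges 667 nm emission intensity with signal to noise over three replicate slides.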 Conditions: fluorescence 635 nm, higher = more signal.
Test [18] concerns the target Concanavalin-A (Canavalia ensiformis) (UniProt P02866). Nature of the test: compounds binding concanavalin A lectin – biochemical, small-molecule microarray, Alexa647 label, 635 nm, artefact control for SMM control protein annotation, primary screen (AID 1127).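 Also: z combines 667 nm emission intensity with signal-to-noise across three replicate slides.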 Conditions: ConA-A647 binding fluorescence, higher = more signal.

For six compounds, composite z-score, z-score and composite Z-score results are on record in PubChem BioAssay.

SMILES strings stand for the structures. The source made the active and inactive calls.

Sequence of Left-right determination factor 2 (Homo sapiens) (O00292 whole entry, looked up): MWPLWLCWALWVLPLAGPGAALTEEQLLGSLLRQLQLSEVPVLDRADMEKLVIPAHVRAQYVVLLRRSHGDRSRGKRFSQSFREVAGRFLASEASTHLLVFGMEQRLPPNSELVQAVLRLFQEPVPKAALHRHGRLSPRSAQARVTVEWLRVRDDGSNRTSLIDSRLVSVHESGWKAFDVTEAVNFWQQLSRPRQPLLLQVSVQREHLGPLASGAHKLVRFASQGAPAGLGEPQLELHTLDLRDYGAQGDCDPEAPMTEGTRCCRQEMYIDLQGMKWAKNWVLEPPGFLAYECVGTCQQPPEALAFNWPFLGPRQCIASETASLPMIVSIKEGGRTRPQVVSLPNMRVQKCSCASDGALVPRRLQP
Sequence of Concanavalin-A (Canavalia ensiformis) (P02866 whole entry, looked up): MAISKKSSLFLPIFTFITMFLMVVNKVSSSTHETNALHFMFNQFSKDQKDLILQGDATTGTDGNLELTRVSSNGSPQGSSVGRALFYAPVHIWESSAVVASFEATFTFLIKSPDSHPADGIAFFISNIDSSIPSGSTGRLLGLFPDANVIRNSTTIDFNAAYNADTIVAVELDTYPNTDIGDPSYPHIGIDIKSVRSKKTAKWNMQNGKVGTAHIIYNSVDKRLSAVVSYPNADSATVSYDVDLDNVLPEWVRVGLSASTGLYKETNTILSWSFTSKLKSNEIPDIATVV
Sequence of Torsin-1A-interacting protein 1 (Homo sapiens) (Q5JTV8 whole entry, looked up): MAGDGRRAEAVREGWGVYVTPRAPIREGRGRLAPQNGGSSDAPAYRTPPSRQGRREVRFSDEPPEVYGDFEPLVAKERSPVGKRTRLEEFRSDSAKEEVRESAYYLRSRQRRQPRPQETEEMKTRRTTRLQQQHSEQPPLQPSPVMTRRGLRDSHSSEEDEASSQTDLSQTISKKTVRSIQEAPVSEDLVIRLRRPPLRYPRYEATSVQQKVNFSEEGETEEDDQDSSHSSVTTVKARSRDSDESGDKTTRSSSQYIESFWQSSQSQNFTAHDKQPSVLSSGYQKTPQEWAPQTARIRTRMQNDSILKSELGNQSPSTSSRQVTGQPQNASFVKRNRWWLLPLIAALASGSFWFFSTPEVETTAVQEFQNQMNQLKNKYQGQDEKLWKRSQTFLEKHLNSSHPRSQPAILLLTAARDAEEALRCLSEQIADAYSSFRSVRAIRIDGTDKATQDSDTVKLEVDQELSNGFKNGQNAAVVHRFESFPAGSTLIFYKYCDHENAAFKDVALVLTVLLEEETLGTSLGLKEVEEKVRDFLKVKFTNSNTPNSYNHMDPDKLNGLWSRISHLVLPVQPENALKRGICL
Sequence of Albumin (Bos taurus) (P02769 whole entry, looked up): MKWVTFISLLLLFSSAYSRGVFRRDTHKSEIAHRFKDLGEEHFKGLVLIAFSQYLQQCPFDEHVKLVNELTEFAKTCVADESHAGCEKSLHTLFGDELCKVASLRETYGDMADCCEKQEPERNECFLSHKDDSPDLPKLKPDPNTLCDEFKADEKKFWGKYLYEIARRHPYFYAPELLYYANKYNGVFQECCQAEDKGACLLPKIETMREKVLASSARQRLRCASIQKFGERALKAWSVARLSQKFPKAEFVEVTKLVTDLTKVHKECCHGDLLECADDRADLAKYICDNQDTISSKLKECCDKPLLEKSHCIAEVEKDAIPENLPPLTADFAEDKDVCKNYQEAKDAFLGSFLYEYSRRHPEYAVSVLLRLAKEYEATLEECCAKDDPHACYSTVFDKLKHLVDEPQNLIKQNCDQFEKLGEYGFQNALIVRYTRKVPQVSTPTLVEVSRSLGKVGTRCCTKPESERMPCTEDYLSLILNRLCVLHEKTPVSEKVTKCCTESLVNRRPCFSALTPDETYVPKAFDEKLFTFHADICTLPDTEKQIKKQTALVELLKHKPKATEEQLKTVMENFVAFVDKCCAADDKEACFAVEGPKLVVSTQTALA
Sequence of Alpha-bungarotoxin (Bungarus multicinctus) (P60615 whole entry, looked up): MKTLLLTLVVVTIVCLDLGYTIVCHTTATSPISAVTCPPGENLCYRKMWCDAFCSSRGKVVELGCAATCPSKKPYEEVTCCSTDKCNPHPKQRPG

Regarding `CN(C)CCCNC(=O)[C@@]1(c2ccc([N+](=O)[O-])cc2)CC(=O)N(C2CCCCC2)[C@@H]1c1ccc(CO)cc1I`, the composite z-score in test [1] was 1.41; in test [3], -0.104; in test [4] it was -0.0828; in [5] it was -0.245; in [6], -0.0721; in test [7] it was -0.147. The composite z-score in test [8] was -0.606; in [9], 0.46; in test [10] it was 1.03; with Albumin (Bos taurus), -0.13; in test [12], -0.128; in [13], -0.124. The composite z-score in [14] was found to be 0.397; in [15] it was 1.7; in [16] it was 0.742; with Sam68 (KHDRBS1) it was 1.34; in test [17], 0.096; in test [18], 1.15. The z-score in [2] is -3.46. The composite Z-score in test [11] is -0.75 (inactive).

In the case of `C=CCN1C(=O)[C@]2(O[C@H](CCO)[C@@H]([Si](C)(C)c3ccc(OC)cc3)[C@@H]2C)c2cc(N3C(=O)c4cccc5cccc3c45)ccc21`, the composite z-score was 1.17 in test [1]; 0.164 in test [3]; 0.719 in test [4]; 0.124 in [5]; -0.159 in [6]; 0.0639 in [7]. Further, the composite z-score in test [8] was -0.338; in test [9], 0.374; in test [10], 0.3; with Albumin (Bos taurus) it was 0.634; in [12] it was -0.0377; in test [13] it was -0.0956. The composite z-score amounted to 0.542 in [14]; 0.808 in [15]; 0.0553 in [16]; 0.838 in the test with Sam68 (KHDRBS1); 0.0493 in test [17]; 0.795 in [18]. Also, the z-score in test [2] is -5.11. For the same compound, the composite Z-score in [11] was -0.106 (inactive).

As for `C=CCOC(=O)[C@@H]1[C@H]2C(=O)O[C@H](c3ccccc3)[C@H](c3ccccc3)N2[C@H](c2ccc(OCCOC(=O)[C@@H]3C[C@@H]4C(=O)N[C@@H](CCCC[N+](C)(C)C)C(=O)N4[C@@H]3c3cccc(OCCO)c3)cc2)[C@@]12C(=O)Nc1ccc(I)cc12`, the composite z-score in [1] was 0.741; in test [3], 0.692; in [4] it was 1.02; in test [5] it was 0.0416; in test [6] it was -0.0512; in test [7] it was -0.0146. The composite z-score in [8] is 0.886; in test [9], 0.897; in [10], 1.59; with Albumin (Bos taurus), 0.769; in test [12] it was 0.0257; in [13], -0.0666. The composite z-score in [14] was 0.46; in test [15], 1.9; in test [16], 0.0596; with Sam68 (KHDRBS1), 1.29; in test [17], 1.21; in test [18], 1.19. The z-score in [2] was -2.48. Moreover, the composite Z-score in [11] was 0.516 (inactive).

In the case of `COCC(=C=CC[C@H](O)c1ccccc1OCCO)C[C@H](O)c1cc(Cl)cc(Cl)c1O`, the composite z-score in [1] was 1.31; in test [3], 0.223; in test [4], 0.068; in [5], -0.596; in test [6], 0.0357; in [7], 0.207. Also, the composite z-score in test [8] was 0.464; in [9], 0.743; in [10], 1.08; with Albumin (Bos taurus) it was 0.384; in test [12] it was -0.0077; in test [13], -0.115. In addition, the composite z-score in [14] was 0.351; in test [15], 0.834; in [16], 0.478; with Sam68 (KHDRBS1), 1.24; in test [17] it was -0.383; in test [18], 0.689. This compound yielded a z-score in [2] of -4.43. In addition, the composite Z-score in test [11] was 2.26 (inactive).

Consider `O=C1c2ccccc2[C@@]2(Cc3ccccc3N(CCN3CCOCC3)C2=O)[C@H](c2ccc(CO)cc2)N1Cc1ccccc1`, for which the composite z-score in test [1] was -0.22; in test [3], -0.976; in test [4], -0.211; in [5], -0.11; in test [6], -0.128; in test [7], -0.0709. Besides, the composite z-score in [8] was -0.5; in [9] it was 1.01; in test [10], 0.175; in the test with Albumin (Bos taurus), -0.425; in test [12] it was -0.165; in [13], -0.115. The composite z-score in test [14] was 0.739; in test [15], 0.733; in test [16], 0.235; in the test on Sam68 (KHDRBS1) it was -0.419; in [17], -0.717; in [18], 0.203. Also, the z-score in test [2] is -0.446. In addition, the composite Z-score in [11] is -0.117 (inactive).

`O=C1OCCC/C=C\[C@H]2OC34C=CCN(Cc5ccccc5)C(=O)[C@H]3N(CCCCCCO)C(=O)[C@@H]4C12` (stereo not given in full): the composite z-score was 0.103 in [1]; -1.74 in [3]; -0.046 in test [4]; 0.572 in test [5]; -0.206 in test [6]; -0.0337 in test [7]. Further, the composite z-score is -0.355 in test [8]; -1.03 in test [9]; -0.313 in test [10]; -0.449 with Albumin (Bos taurus); -0.262 in test [12]; -0.141 in test [13]. Moreover, the composite z-score was 0.893 in test [14]; -0.19 in test [15]; 0.468 in test [16]; 0.139 in the test on Sam68 (KHDRBS1); -1.24 in test [17]; -1.3 in test [18]. In addition, the z-score in test [2] is -1.3. Moreover, in test [11], the composite Z-score is 0.986 (inactive).
